Source: PubChem BioAssay
PPARg SRC-1 ag = PPARgamma agonists recruiting SRC-1 coactivator, primary screen, biochemical | Peroxisome proliferator-activated receptor gamma (Homo sapiens), P37231 | PPARgamma-SRC-1 coactivator recruitment biochemical assay | activation, % at 8 µM | 200,000 compounds, 0.41% hits; in the data active means activation above about 19%;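 further: 0% = DMSO and 100% = reference agonist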
Target sequence (P37231 whole entry, looked up): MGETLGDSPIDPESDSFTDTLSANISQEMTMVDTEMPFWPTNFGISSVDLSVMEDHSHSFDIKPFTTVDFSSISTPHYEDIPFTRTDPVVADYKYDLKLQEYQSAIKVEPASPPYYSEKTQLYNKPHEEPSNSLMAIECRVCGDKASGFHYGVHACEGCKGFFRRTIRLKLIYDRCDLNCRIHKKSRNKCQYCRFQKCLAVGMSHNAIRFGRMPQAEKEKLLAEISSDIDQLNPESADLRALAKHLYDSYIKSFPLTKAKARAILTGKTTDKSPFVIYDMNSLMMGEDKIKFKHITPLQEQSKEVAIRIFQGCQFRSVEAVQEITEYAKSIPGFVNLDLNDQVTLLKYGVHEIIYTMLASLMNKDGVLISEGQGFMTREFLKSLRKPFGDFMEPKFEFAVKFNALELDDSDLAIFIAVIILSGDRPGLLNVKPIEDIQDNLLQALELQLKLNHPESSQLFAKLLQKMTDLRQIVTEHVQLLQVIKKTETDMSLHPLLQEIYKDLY
SRC3 TRFRET art = TR-FRET detection interference compounds, artefact control for PPARgamma SRC-3 recruitment agonists, biochemical, TR-FRET ratio; 99,000 compounds, 0.39% hits; AID 1048, 2008; TR-FRET ratio at 8 µM; TR-FRET artefact counter-screen, PPARgamma/SRC-3 format; stronger effect = higher value; in the data active means TR-FRET ratio above about 2000
SRC1 TRFRET art = TR-FRET detection interference compounds, primary screen, artefact control for PPARgamma SRC-1 recruitment agonists, biochemical, TR-FRET emission ratio | TR-FRET detection artefact counter-screen; stronger effect = higher value | TR-FRET ratio at 8 µM | 99,000 compounds, 0.34% hits; in the data active means TR-FRET ratio above about 2300
PPARg SRC-2 ag = agonists of PPARg-SRC-2 recruitment, primary screen, biochemical, HTS; Peroxisome proliferator-activated receptor gamma (Homo sapiens), P37231; PPARgamma LBD-SRC-2 recruitment; activation, % at 8 µM; 200,000 compounds, 0.34% hits; AID 1032, 2008;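 further: 0% = vehicle and 100% = reference agonist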
SRC2 TRFRET art = TR-FRET signal artefacts, primary screen, artefact control for PPARgamma SRC-2 agonist project, biochemical | 200,000 compounds, 0.4% hits | TR-FRET artefact counter-screen; stronger effect = higher value | TR-FRET ratio at 8 µM; in the data active means TR-FRET ratio above about 2000
PPARg SRC-3 ag = PPARgamma agonists recruiting SRC-3 coactivator, primary screen, biochemical | Peroxisome proliferator-activated receptor gamma (Homo sapiens), P37231 | biochemical PPARgamma/SRC-3 coactivator recruitment assay | activation, % at 8 µM | 200,000 compounds, 0.26% hits | AID 731, 2007; in the data active means activation above about 23%;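 further: 0% = DMSO and 100% = reference agonist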
PPARg SRC2 conf = agonists of PPARgamma SRC-2 coactivator recruitment, confirmation, biochemical, HTS. shares compounds with PPARg SRC-3 ag. biochemical SRC-2 recruitment by PPARgamma. activation, % at 8 µM. 790 compounds, 52% hits. AID 1297, 2008;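 further: 0% = vehicle alone and 100% = reference agonist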
PPARg SRC1 conf = PPARgamma agonists recruiting SRC-1 coactivator, confirmation, biochemical | shares compounds with PPARg SRC-3 ag | PPARgamma–SRC-1 coactivator recruitment biochemical assay | activation, % at 8 µM | 790 compounds, 43% hits | AID 1300, 2008; in the data active means activation above about 20%;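 further: 0% = vehicle wells and 100% = reference agonist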
PPARg SRC3 ag = PPARgamma-driven SRC-3 coactivator recruitment agonists, confirmation, biochemical | shares compounds with PPARg SRC-3 ag | biochemical PPARgamma-SRC-3 coactivator recruitment, agonist mode | activation, % at 8 µM | 790 compounds, 29% hits; in the data active means activation above about 24%;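 further: 0% = vehicle wells and 100% = reference agonist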
An asterisk follows results filed as active; . = not tested or not shown. Shown are actives, neighbours in structure and some others; about 0.9% of the full set was active somewhere. Unless noted, no stated cut-off is given here; in the data, active means activation above about 22%; inactive means the rest.

SMILES	PPARg SRC-1 ag	SRC3 TRFRET art	SRC1 TRFRET art	PPARg SRC-2 ag	SRC2 TRFRET art	PPARg SRC-3 ag	PPARg SRC2 conf	PPARg SRC1 conf	PPARg SRC3 ag
COc1ccc2cc3[n+](cc2c1OC)CCc1cc2c(cc1-3)OCO2	13	1328	1819	25*	1423	-2	7	7	5
CCOC(=O)CN(c1cc([N+](=O)[O-])ccc1OC)S(C)(=O)=O	4	1541	1764	-1	1515	0	.	.	.
CCOC(=O)c1c(NC(=O)CSc2nnc(-c3ccccc3)o2)sc(C(C)=O)c1C	12	.	.	11	1725	20	.	.	.
Cc1ccc(NC(=O)CSc2nnc(-c3ccccc3Br)o2)cc1C	4	.	.	2	1535	23	.	.	.
O=C(O)CC1SC(N/N=C/c2ccc(Br)cc2)NC1=O (stereo not drawn)	-6	1408	1840	-1	1517	-6	.	.	.
COc1ccc(O)c(/C=N/Nc2nc3ccccc3[nH]2)c1	7	1959	2218	26*	1754	21	8	8	9
Cc1c(C=O)c(=O)n(-c2ccccc2)n1-c1ccccc1	-10	1524	1883	-3	1422	-1	.	.	.
Clc1cccc(-c2ccc(C=Nc3ccc(N4CCOCC4)cc3)o2)c1Cl	24*	1962	2633*	27*	2206*	20	36*	29*	23
Oc1ccc2n[nH]nc2c1	2	1789	1684	5	1648	2	.	.	.
Oc1c(Cl)cc(Cl)cc1CNc1ccc(Br)cn1	2	.	.	0	1523	-4	.	.	.
N#C/C(=C\c1ccc(N2CCOCC2)c([N+](=O)[O-])c1)c1nc2ccccc2[nH]1	-5	1599	1558	-1	1476	0	.	.	.
O=c1oc2cc(O)ccc2c2ccccc12	28*	.	.	47*	2392*	60*	30*	17	22
Cn1c(=O)c2[nH]c(-c3ccccc3Cl)c(O)c2n(C)c1=O	-6	1751	1667	1	1382	2	.	.	.
Cc1[nH]c2ccccc2c1/C=C/c1cc[n+](C)cc1	25*	.	.	10	1692	17	17	13	12
Cn1c(=O)c(=O)n(C)c2cc(S(=O)(=O)NCCOc3ccccc3)ccc21	-1	1489	1681	-4	1284	-2	.	.	.
CN(C)c1ccc(/C=C/c2ccc3ccccc3[n+]2C)cc1	66*	2738*	3396*	94*	2876*	59*	41*	33*	31*
CCOC(=O)N1CCC(N2CCCC(CO)(Cc3ccccc3C)C2)CC1 (stereo not drawn)	-6	1582	1754	-8	1526	1	.	.	.
CCn1c(=O)cc(SCC(=O)NCCN2CCN(Cc3ccccc3)CC2)c2ccccc21	49*	.	.	63*	3069*	70*	29*	16	18
O=C(CSc1ncnc2c1oc1ccccc12)Nc1cccc(F)c1	25*	.	.	22*	1746	43*	30*	24*	20
COc1ccc2c(c1)Sc1ccccc1N2	27*	1823	2097	17	1917	13	11	14	13
COc1ccc(-c2nsc(SCC(=O)NCC3CCCO3)n2)cc1 (stereo not drawn)	2	1513	1658	5	1460	2	.	.	.
Cc1nc2scc(-c3ccccc3)c2c(=O)n1N=C1C=CC(=O)C=C1	39*	1556	1523	26*	1437	35*	39*	38*	31*
O=C(Nc1nc2c(s1)CN(Cc1ccccc1)CC2)c1cccc(S(=O)(=O)N2CCc3ccccc32)c1	37*	.	.	15	4126*	39*	50*	41*	30*
c1cnn(-c2cncc(-n3cccn3)n2)c1	3	1731	1718	18	1676	5	.	.	.
CC(C)Nc1nc(Oc2ccc(Cl)cc2)cc(C(F)(F)F)n1	11	.	.	23*	1676	6	0	3	0
SMILES	PPARg SRC-1 ag	SRC3 TRFRET art	SRC1 TRFRET art	PPARg SRC-2 ag	SRC2 TRFRET art	PPARg SRC-3 ag	PPARg SRC2 conf	PPARg SRC1 conf	PPARg SRC3 ag
O=C(O)c1cc(-c2cccs2)nn1-c1cccc(Cl)c1	6	1777	1898	-4	1488	4	.	.	.
O=C(N/N=C/c1sc(N2CCOCC2)nc1-c1ccccc1)c1ccccc1O	1	1407	1582	-1	1451	-5	.	.	.
Cc1ccc(-c2csc(NC(=O)c3cc([N+](=O)[O-])ccc3N3CCOCC3)n2)cc1	1	2579*	1659	-6	1581	23*	.	.	.
CCOc1ccc(NC(=O)CSc2nnc(COc3c(C)cccc3C)o2)cc1	-1	.	.	3	1486	5	.	.	.
COc1ccc2c(c1)c(=O)oc1cc(O)ccc12	-2	1675	1714	5	1582	3	.	.	.
COc1ccc2[nH]c3ccccc3c2c1	-3	.	.	8	1426	-5	.	.	.
S=c1nc(-c2cccc(Cl)c2)[nH][nH]1	16	2145*	2102	28*	1956	7	24*	21*	17
COc1cccc(C2C(C(=O)c3cc4ccccc4o3)=C(O)C(=O)N2c2cc(C)on2)c1OC (stereo not drawn)	50*	.	.	45*	2593*	69*	36*	28*	25*
Nc1cc2nsnc2cc1Br	230*	.	.	265*	6354*	334*	225*	167*	150*
Cc1ccc(-c2csc(NC(=O)c3ccc4c(=O)n5c(nc4c3)CCCCC5)n2)cc1	-4	1436	1731	3	1593	-3	.	.	.
C=CCn1c(NCc2cc(C)ccc2O)nc2ccccc21	8	.	.	19	1758	3	.	.	.
COc1ccc(C(=O)NCCSc2ccccc2)cc1	6	1629	1905	11	1445	4	.	.	.
COCCCN1C(=O)C(O)=C(C(=O)c2ccco2)C1c1ccc(Br)cc1 (stereo not drawn)	14	.	.	22	1860	22	.	.	.
Cc1cc(C(F)(F)F)n2nc(-c3cnn(C)c3C(F)(F)F)c(Br)c2n1	5	1643	1642	7	1529	6	.	.	.
